Test results published in the GenesisPotency data set.
Hit rate of the full screen: of about 110 compounds, fewer than 10 were called active.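 The calls were made as follows: active = EC50 at or below 33 microM; inactive = the rest.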 These entries were drawn from the full list. Entries with a potency or affinity are not part of this list.

Target: Ammonium transporter MEP2, Saccharomyces cerevisiae (strain ATCC 204508 / S288c) (UniProt P41948)
Test: yeast MEP2-GFP fusion level changes, TOR pathway – flow cytometry, KU SAR set, S. cerevisiae, dose response (AID 488801)

Chain of Ammonium transporter MEP2, Saccharomyces cerevisiae (strain ATCC 204508 / S288c) (P41948 whole entry, the tested form may be a part): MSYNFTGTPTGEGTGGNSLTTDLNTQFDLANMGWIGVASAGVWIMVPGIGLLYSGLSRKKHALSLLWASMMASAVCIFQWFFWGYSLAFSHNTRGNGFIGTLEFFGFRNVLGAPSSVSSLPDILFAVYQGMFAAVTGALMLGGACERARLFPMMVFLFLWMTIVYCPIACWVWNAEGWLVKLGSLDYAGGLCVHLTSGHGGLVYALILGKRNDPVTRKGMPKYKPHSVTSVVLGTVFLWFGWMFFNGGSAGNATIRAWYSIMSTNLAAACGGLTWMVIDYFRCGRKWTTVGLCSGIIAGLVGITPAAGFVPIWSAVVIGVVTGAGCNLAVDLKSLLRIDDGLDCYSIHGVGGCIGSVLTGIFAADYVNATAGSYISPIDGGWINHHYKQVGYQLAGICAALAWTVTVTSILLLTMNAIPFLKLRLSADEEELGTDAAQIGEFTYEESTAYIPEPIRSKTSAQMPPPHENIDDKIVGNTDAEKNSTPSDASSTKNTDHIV

outcome, inactive:
O=[N+]([O-])c1ccc(O)c2ncccc12
CC(C)(C)c1ccc(NC(=O)COC(=O)c2ccc([N+](=O)[O-])s2)cc1
Nc1nc(NCc2ccco2)nc(Nc2cccc(F)c2)c1[N+](=O)[O-]
CC(C)(C)C(=O)NC(=S)NNC(=O)c1ccc(-c2ccccc2)cc1
CNc1nc(N)c([N+](=O)[O-])c(NCc2ccccc2)n1
Nc1nc(Nc2ccccc2F)nc(Nc2cccc(F)c2)c1[N+](=O)[O-]
CNc1nc(N)c([N+](=O)[O-])c(Nc2cc(OC)ccc2OC)n1
CCC(C)Nc1nc(N)c([N+](=O)[O-])c(Nc2cccc(F)c2)n1 (stereo not drawn)
O=C(CCc1ccccc1)NNC(=S)NC(=O)c1ccccc1
CC(Oc1ccc(Cl)cc1)C(=O)NNC(=S)NC(=O)c1ccco1 (stereo not drawn)
O=[N+]([O-])c1cc(O)c2ncccc2c1
Cc1ccc2nc(Cl)c3nnnn3c2c1
Cc1nn2c(-c3ccncc3)nnc2c2ccccc12
